Vc quorum ag: quorum light induction in luxS cqsA deficient V. cholerae; V. cholerae BH1578 lux reporter, luminescence, 6 h; activation, % at 18.7 µM; 350,000 tested, 0.16% active; AID 588436; in the data active = activation mostly above about 9.7%, no sharp cut-off; inconclusive = no clear call, values can overlap the other calls; inactive = mostly below about 3.7%
Autofluor counter: counter-screen for toxin protease inhibitors: compound fluorescence | 360,000 tested, 3.1% active | compound autofluorescence counterscreen, microsphere flow cytometry; hits give high values | fluorescence intensity (concentration not given with the values) | AID 624483; in the data active = fluorescence intensity above about 16000; inconclusive = no clear call, values can overlap the other calls
BJeLR viability: kills HRASV12-expressing BJeLR cells; BJeLR (HRASV12) viability, CellTiter-Glo ATP luminescence, 48 h; inhibition, % (concentration not given with the values); 300,000 tested, 0.17% active; AID 1554; in the data active = inhibition above about 50%; inconclusive = no clear call, values can overlap the other calls
BoNT-A LC inh2: BoNT A light chain protease inhibition; multiplex microsphere protease substrate cleavage, flow cytometry; 360,000 tested, 0.17% active; inhibition, % at 10 µM; note: plate controls were buffer without enzyme for full effect and enzyme alone for no effect
Anthrax LF prot: inhibitors of Bacillus anthracis lethal factor protease; P15917; multiplex microsphere protease cleavage assay, LF; inhibition, % at 10 µM; 360,000 tested, 0.12% active; note: plate controls were buffer without enzyme for full effect and enzyme alone for no effect
Target sequence (P15917 whole entry, looked up): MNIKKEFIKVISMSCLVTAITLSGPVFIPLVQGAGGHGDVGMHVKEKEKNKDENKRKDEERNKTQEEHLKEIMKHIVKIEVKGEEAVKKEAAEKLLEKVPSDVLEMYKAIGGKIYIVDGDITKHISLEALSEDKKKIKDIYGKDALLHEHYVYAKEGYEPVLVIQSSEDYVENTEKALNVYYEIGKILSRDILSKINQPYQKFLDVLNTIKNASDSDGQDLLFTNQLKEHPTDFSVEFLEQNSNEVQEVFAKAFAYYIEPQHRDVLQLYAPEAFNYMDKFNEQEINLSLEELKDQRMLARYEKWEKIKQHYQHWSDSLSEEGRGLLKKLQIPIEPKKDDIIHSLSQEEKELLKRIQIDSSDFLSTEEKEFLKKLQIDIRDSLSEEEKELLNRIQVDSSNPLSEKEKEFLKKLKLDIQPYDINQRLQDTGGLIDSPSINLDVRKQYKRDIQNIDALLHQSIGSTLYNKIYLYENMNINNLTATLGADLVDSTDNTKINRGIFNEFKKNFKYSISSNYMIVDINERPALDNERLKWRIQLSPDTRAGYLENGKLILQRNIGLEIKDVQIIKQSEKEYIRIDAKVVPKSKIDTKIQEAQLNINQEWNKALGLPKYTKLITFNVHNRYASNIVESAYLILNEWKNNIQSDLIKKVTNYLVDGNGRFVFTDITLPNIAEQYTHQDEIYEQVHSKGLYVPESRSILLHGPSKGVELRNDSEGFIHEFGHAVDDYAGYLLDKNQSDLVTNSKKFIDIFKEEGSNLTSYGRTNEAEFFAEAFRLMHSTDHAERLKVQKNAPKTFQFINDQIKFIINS
BoNT F protease: BoNT F light chain protease inhibition | 360,000 tested, 0.22% active | inhibition, % at 10 µM | Multiplex microsphere protease cleavage assay, flow cytometry; in the data active = inhibition above about 35%, passing the limit was not always enough; inconclusive = no clear call, values can overlap the other calls; note: plate controls were buffer without enzyme for full effect and enzyme alone for no effect
The depositor's hits bear a star; i = inactive; ? = inconclusive; nt = no result shown. Hits are enriched below; roughly 3.7% of the tested compounds scored in any of these assays. Cut-off read from the data, not from the text of the source, unless noted: active = inhibition above about 30%; inconclusive = no clear call, values can overlap the other calls; inactive = below that.

SMILES | Vc quorum ag | Autofluor counter | BJeLR viability | BoNT-A LC inh2 | Anthrax LF prot | BoNT F protease
Cc1nn(-c2ccccc2)c2c1C(c1cccs1)C(C#N)=C(N)O2 (stereo not drawn) | 0 | 5486 | -3 | 0 | -6 | -6
CCCCCCCCOc1ccc(C(=O)O)cc1 | 0 | 4213 | nt | 0 | -4 | -9
Cc1cnc(=O)[nH]c1SCc1cccc(C(F)(F)F)c1 | i | 5325 | -8 | 2 | 5 | 13
COC(=O)c1c(C(=O)c2ccc(Br)cc2)n(C)c2ccccc12 | -1 | ? | nt | ? | ? | ?
Cn1nc(C(C)(C)C)cc1NC(=O)C1(C)CCN1C(=O)c1ccccc1CCc1ccccc1 (stereo not drawn) | 0 | 3564 | nt | 0 | 0 | 5
CCCC#Cc1ccc2c(c1)O[C@@H](CN(C)Cc1ccc3c(c1)OCO3)[C@H](C)CN([C@@H](C)CO)S2(=O)=O | 0 | 2863 | nt | 0 | 3 | -4
O=P(Nc1ccccc1Cl)(c1ccccc1)c1nc2c(s1)CCCC2 (stereo not drawn) | 5 | 17289* | 2 | -3 | -2 | -9
CCOc1ncccc1C(=O)OCC(=O)Nc1cc(C)ccc1C | 0 | 23113* | -2 | -1 | -4 | -1
CC1(C)Cc2c(c(N3CCOCC3)nc3sc4c(NCc5ccccc5)nnnc4c23)CS1 | 0 | 23609* | -4 | -1 | -2 | 0
COc1cccc(-c2oc3c(c2-c2ccc(Br)nc2)C(O)CCC3)c1 (stereo not drawn) | nt | 4138 | nt | -1 | -6 | 0
Cc1c(NC(=O)c2ccccc2NC(=O)c2ccccc2)cccc1C(=O)O | -1 | 3436 | -10 | 0 | 4 | 2
NS(=O)(=O)c1ccc(NC=C2C(=O)OC3(CCCCC3)OC2=O)cc1 | i | 16483* | nt | 1 | 0 | 1
CCOC(=O)C(CC)n1cnc2c(nnn2-c2ccc(OC)cc2)c1=O (stereo not drawn) | 0 | 17635* | -6 | 7 | -10 | 7
O=C(COC(=O)CCC1CCCC1)Nc1ccc(Cl)cn1 | -6 | 17161* | -1 | -1 | -1 | -1
Cc1nn(Cc2cccc(C(=O)Nc3ccn(Cc4ccccc4F)n3)c2)c(C)c1[N+](=O)[O-] | -6 | 10713 | 7 | 0 | -4 | 4
CCc1nc2c(OCc3cc(Cl)cc(Cl)c3)cccn2c1N(C=O)Cc1ccc(OC)cc1 | 0 | 3620 | nt | 0 | 0 | 4
Cc1cc(C(=O)COc2ccc(Br)cc2F)c(C)n1CC1CCCO1 (stereo not drawn) | 0 | 4058 | nt | 0 | 2 | -8
CCOC(=O)[C@]12CCCC=C1N(Cc1ccc3c(c1)OCO3)C(=O)[C@H](CC(=O)NCC13CC4CC(CC(C4)C1)C3)C2 | nt | 6072 | nt | 0 | 4 | -1
N=c1c2c(-c3ccccc3)c(-c3ccccc3)n(Cc3ccco3)c2ncn1CCCn1ccnc1 | 0 | 2565 | 52* | 0 | 0 | -2
Cc1cc(NC(=O)CSc2nnc3ccccn23)no1 | -1 | 17051* | 1 | -5 | -4 | 15
O=C(CCS(=O)(=O)c1ccc(Br)cc1)N1CCN(c2ccc(Cl)cc2)CC1 | 0 | 20319* | -4 | 0 | -1 | -1
Cc1nc(NC(=O)c2ccccc2)sc1-c1cc(C(=O)N2CCOCC2)nn1Cc1ccccc1 | 0 | 3504 | nt | 0 | 0 | -3
Cc1nn(-c2ccccc2)c(C)c1CNC(=O)c1ccc(S(=O)(=O)NCc2ccco2)cc1 | -5 | 3841 | nt | 0 | -4 | -2
Cc1ccc(C2(COC(=O)C(C)C)CO2)c(OC(=O)C(C)C)c1 (stereo not drawn) | 0 | 4620 | 5 | 0 | -12 | -27
Cc1cc(N2CCN(S(=O)(=O)c3ccc4c(c3)OCCO4)CC2)n2ncnc2n1 | -3 | 23595* | 6 | -1 | -1 | 0
SMILES | Vc quorum ag | Autofluor counter | BJeLR viability | BoNT-A LC inh2 | Anthrax LF prot | BoNT F protease
O=C(c1ccc(Cl)c(S(=O)(=O)NCc2ccccc2)c1)N1CCN(c2ccccn2)CC1 | i | 18872* | 4 | 2 | 0 | 0
CCOc1ccc(C(=O)N/N=C/c2ccc(-c3ccc(S(=O)(=O)Nc4ncccn4)cc3)o2)cc1 | -1 | 22776* | 14 | 1 | -1 | -1
COc1cccc(C(=O)N/N=C(/c2ccccc2)c2ccccn2)c1 | i | 3193 | 88* | 0 | 2 | -6
COCCCNC(=O)Cn1nc(-c2ccccc2OC)ccc1=O | i | 3014 | -5 | 0 | 1 | 4
O=C1CCCC(O)=C1C1NCCc2ccccc21 (stereo not drawn) | 0 | 2881 | -11 | -1 | 0 | 0
C[C@H](NC(=O)[C@@H]1CCCN1C(=O)[C@@H]1CCCN1)c1ccccc1 | nt | 4586 | nt | -1 | -6 | 6

Screening results deposited in PubChem by several laboratories.
